Source: ChEMBL document CHEMBL3988442, “University of Dundee, Small-Polar-MMV Screening Library” (2021)
For some assays here: Entries with a potency or affinity are not part of this list.

Assays:
Design in all cases: scale not given: direction of the effect not stated beside the values
[1] = target: Protein translocase subunit SecA (Escherichia coli (strain K12)) (UniProt P10408); experiment: Assay to Identify E. coli SecA ATPase Inhibitors; assay type: functional; conditions: 30 µM
[2] = target: T1, Ubiquitin-activating enzyme e1, putative (Leishmania donovani (strain BPK282A1)) (UniProt E9BSI1); experiment: Leishmania donovani Ubiquitin Activating Enzyme (LdE1); assay type: functional; conditions: 30 µM
T1 sequence (whole entry): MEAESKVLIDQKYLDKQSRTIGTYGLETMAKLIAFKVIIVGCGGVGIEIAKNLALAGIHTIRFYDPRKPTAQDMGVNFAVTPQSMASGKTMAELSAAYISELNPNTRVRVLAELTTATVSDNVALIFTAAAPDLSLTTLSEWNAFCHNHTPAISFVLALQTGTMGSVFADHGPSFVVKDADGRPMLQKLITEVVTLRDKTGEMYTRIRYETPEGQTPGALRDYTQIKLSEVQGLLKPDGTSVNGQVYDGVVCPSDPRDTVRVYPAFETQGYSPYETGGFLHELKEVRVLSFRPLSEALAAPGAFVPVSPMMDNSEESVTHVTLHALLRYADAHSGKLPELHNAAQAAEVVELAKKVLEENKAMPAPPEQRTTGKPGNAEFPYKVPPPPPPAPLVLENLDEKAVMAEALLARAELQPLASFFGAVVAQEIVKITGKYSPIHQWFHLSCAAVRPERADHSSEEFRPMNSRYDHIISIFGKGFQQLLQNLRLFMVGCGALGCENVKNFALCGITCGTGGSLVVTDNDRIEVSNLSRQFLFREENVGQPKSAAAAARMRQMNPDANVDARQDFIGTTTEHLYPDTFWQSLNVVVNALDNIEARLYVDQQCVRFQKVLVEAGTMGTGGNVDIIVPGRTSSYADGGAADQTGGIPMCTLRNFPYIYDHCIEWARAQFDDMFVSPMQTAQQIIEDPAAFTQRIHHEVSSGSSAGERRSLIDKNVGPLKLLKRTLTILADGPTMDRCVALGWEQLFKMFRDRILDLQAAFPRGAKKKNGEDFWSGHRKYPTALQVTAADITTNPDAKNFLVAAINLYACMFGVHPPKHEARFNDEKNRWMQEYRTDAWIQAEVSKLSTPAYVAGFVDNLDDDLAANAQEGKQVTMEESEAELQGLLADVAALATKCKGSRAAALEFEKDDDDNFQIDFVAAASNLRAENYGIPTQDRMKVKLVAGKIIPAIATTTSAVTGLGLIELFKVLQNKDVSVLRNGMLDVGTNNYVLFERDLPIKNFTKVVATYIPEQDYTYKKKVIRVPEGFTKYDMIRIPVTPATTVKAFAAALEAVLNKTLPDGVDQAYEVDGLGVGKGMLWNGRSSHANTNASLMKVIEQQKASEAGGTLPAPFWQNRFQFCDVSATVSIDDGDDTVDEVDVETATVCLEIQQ

[3] = target: AMP-activated protein kinase, AMPK (Homo sapiens) (UniProt P54646+O43741+P54619+Q9UGJ0+Q9Y478+Q13131+Q9UGI9); experiment: AMP-dependent Kinase enzyme assay. An in vitro enzyme assay that detects ADP turnover that is directly proportional to AMPK activity. This uses naive AMPK that is activated during the assay with MK-8722; assay type: functional; conditions: 30 µM
[4] = target: Sialic acid-binding Ig-like lectin 9 (Homo sapiens) (UniProt Q9Y336); experiment: Hs-Siglec9 ALPHAscreen SOP 20170721; conditions: 10 µM
[5] = tested on: Trypanosoma cruzi; experiment: Trypanosoma cruzi phosphomannomutase and mannose-1-phosphate guanylyltransferase assay; assay type: functional; conditions: 10 µM
[6] = target: T2, Arginase-2, mitochondrial (Homo sapiens) (UniProt P78540); experiment: in vitro enzyme assay to detect the production of urea directly proportional to the activity of Arginase II; assay type: functional; conditions: 33.3 µM; note: in the data most compounds retested in dose-response had high values
T2 sequence (whole entry): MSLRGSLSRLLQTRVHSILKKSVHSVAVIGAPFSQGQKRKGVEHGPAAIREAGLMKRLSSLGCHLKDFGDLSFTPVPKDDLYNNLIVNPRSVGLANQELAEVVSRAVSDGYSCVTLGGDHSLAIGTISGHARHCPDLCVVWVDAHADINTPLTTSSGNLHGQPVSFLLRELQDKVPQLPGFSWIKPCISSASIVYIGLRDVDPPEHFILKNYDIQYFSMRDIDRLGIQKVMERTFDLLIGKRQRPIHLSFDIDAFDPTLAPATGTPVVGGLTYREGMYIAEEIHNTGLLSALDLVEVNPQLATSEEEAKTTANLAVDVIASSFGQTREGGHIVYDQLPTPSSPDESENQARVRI

[7] = target: T3, Proteasome subunit beta (Trypanosoma cruzi) (UniProt O96673); experiment: Trypanosoma cruzi proteasome chymotrypsin-like activity (TcProtChymo) assay.; note: in the data most compounds retested in dose-response had high values; assay type: functional; conditions: 9.37 µM
T3 sequence (whole entry): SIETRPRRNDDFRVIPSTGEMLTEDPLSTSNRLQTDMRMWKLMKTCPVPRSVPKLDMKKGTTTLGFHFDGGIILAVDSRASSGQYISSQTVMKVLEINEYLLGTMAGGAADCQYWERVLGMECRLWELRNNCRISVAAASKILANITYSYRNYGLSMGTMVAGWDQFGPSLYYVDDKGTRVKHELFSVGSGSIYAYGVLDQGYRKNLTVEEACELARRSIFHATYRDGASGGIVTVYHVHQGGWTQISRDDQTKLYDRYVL

[8] = species: Homo sapiens; experiment: To identify inhibition of the IFN signalling (Jak-Stat) pathway via expression of an eGFP reporter gene under the control of an IFN-stimulated response element (ISRE) containing MxA promoter.; assay type: functional; conditions: 30 µM
[9] = target: T4, Tyrosyl-tRNA synthetase, putative (Trypanosoma cruzi (strain CL Brener)) (UniProt Q4DSP6); experiment: Trypanosoma cruzi tyrosyl tRNA synthetase (TcYRS) _High Tyrosine SOP; assay type: functional; conditions: 30 µM; note: in the data most compounds retested in dose-response had high values
T4 sequence (whole entry): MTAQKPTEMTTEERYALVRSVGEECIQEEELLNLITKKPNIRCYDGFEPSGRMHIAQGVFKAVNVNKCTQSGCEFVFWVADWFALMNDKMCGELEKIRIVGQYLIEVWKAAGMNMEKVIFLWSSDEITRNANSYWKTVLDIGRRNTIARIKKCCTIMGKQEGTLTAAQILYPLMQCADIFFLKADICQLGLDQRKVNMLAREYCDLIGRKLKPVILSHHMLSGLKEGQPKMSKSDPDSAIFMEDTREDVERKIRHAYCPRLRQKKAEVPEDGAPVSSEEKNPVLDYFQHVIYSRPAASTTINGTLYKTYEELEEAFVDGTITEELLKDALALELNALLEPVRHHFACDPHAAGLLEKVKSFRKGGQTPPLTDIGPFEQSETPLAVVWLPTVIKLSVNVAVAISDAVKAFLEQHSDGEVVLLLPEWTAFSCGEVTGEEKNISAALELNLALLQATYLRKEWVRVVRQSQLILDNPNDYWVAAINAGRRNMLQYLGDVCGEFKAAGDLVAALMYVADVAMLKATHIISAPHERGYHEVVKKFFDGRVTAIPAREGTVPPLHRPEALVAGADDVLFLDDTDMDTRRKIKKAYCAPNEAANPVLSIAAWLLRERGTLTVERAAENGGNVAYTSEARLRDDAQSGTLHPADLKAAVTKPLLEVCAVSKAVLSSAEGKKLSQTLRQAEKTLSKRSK

[10] = target: T4, Tyrosyl-tRNA synthetase, putative (Trypanosoma cruzi (strain CL Brener)); experiment: Trypanosoma cruzi tyrosyl tRNA synthetase (TcYRS) SOP; assay type: functional; conditions: 30 µM
[11] = target: Chromo domain-containing protein 1 (Saccharomyces cerevisiae (strain ATCC 204508 / S288c) (Baker's yeast)) (UniProt P32657); experiment: ScCHD-1 Enzyme Inhibition Assay; assay type: functional; conditions: 30 µM; note: in the data most compounds retested in dose-response had high values
Sequence of Chromo domain-containing protein 1 (Saccharomyces cerevisiae (strain ATCC 204508 / S288c) (Baker's yeast)) (P32657 whole entry, the tested form may be a part): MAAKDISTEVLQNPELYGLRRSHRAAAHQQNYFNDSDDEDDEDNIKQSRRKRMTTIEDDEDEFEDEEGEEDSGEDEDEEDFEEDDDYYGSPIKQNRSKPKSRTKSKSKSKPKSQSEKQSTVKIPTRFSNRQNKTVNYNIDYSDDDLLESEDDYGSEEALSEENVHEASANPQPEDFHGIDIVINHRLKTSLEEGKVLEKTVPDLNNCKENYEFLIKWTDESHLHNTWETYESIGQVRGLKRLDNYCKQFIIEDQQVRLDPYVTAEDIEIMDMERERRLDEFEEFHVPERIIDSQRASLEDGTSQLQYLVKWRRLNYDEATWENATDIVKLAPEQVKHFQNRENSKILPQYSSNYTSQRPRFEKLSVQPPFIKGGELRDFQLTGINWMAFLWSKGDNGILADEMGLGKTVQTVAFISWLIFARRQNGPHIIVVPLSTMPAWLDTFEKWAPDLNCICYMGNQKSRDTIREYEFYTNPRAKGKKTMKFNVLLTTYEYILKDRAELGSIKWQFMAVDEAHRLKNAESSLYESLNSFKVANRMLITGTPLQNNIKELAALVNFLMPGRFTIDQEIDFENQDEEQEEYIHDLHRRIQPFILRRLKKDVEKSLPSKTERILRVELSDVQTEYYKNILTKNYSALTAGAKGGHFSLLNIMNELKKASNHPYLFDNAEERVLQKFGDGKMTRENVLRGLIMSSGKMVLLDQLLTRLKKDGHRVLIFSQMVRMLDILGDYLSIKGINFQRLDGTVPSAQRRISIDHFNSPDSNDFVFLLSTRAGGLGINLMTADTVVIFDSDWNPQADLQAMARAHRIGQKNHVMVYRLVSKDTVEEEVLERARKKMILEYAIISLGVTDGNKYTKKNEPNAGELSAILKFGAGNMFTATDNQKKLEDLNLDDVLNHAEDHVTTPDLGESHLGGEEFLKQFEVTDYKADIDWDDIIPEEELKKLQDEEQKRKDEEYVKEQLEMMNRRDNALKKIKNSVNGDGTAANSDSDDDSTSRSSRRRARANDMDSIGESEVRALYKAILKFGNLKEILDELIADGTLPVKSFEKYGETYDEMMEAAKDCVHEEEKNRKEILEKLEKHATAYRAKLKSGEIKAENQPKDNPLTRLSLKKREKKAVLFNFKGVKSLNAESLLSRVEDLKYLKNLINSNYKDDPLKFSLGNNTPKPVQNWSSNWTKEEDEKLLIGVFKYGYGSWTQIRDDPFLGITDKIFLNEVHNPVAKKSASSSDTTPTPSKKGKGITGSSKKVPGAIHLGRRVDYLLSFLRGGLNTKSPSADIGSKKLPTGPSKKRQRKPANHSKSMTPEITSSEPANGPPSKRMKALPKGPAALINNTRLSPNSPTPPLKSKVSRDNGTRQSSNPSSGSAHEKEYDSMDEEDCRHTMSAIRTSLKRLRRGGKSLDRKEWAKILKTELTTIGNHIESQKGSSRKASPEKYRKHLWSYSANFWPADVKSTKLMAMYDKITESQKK

Sequence of Sialic acid-binding Ig-like lectin 9 (Homo sapiens) (Q9Y336 whole entry): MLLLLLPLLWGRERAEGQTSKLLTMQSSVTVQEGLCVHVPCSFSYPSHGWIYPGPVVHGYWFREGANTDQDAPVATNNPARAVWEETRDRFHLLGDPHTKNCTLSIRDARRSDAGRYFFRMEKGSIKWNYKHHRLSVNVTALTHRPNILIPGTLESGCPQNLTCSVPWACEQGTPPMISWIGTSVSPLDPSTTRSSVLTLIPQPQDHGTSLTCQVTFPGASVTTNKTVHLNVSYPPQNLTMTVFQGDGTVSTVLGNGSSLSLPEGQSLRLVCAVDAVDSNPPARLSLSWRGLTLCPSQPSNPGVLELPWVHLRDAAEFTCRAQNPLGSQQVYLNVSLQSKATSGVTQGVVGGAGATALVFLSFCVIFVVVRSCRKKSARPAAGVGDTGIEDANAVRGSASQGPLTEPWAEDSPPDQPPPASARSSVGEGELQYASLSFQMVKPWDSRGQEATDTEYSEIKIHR
Sequence of Protein translocase subunit SecA (Escherichia coli (strain K12)) (P10408 whole entry): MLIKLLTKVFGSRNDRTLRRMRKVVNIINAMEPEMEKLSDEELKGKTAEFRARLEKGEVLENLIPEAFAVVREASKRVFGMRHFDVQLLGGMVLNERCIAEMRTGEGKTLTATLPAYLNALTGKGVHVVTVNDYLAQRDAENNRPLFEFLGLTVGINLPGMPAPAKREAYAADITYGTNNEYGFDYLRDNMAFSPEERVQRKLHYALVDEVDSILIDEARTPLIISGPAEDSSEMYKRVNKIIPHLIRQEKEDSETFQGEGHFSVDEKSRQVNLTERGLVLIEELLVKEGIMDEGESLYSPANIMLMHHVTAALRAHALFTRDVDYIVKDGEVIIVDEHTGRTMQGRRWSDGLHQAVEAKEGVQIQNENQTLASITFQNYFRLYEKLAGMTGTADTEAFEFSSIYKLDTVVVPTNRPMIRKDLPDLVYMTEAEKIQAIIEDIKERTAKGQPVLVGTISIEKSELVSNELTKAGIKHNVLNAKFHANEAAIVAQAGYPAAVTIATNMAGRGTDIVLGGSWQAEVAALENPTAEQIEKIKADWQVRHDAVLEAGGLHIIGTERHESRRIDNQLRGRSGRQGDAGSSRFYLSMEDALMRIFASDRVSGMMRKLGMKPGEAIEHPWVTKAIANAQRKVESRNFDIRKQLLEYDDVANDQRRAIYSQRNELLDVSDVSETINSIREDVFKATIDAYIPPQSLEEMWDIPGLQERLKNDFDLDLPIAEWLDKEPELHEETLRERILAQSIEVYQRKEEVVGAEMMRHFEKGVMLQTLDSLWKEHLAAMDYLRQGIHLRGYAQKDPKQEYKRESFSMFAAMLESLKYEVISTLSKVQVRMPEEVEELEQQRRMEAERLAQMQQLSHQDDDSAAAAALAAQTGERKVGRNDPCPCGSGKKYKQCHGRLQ

O=C(CCO)N1CCOC2(CCCN(C(=O)c3ccco3)C2)C1 (stereo not given)
Percent Effect [1]: 2.21%
Percent Effect [2]: -5.2%
Percent Effect [3]: 0.24%
Percent Effect [4]: 19.9%
Percent Effect [5]: 4.82%
Percent Effect [6]: 4.14%
Percent Effect [7]: 11.3%
Percent Effect [8]: -33.1%
Percent Effect [9]: -12.9%
Percent Effect [10]: -13.6%
Percent Effect [11]: 0.942%

CSCC(C)(O)CNC(=O)c1ccc(Br)cc1C (stereo not given)
Percent Effect [1]: 0.706%
Percent Effect [2]: 0%
Percent Effect [3]: 2.08%
Percent Effect [4]: -6.13%
Percent Effect [5]: -1.27%
Percent Effect [6]: -1.74%
Percent Effect [7]: 8.15%
Percent Effect [8]: -5.12%
Percent Effect [9]: 2.15%
Percent Effect [10]: 6.17%
Percent Effect [11]: 0.55%

Cc1ncsc1CN1C[C@@H](OCC2CC2)[C@H]2OCCC[C@H]21
Percent Effect [1]: -6.87%
Percent Effect [2]: 8.11%
Percent Effect [3]: -8.86%
Percent Effect [4]: 32.2%
Percent Effect [5]: 4.79%
Percent Effect [6]: -0.248%
Percent Effect [7]: 24.3%
Percent Effect [8]: -4.12%
Percent Effect [9]: 5.38%
Percent Effect [10]: 16.1%
Percent Effect [11]: -8.25%

Cc1ccccc1CN1CCN(CC(=O)Nc2cccnc2)CC1
Percent Effect [1]: -3.14%
Percent Effect [2]: 15.6%
Percent Effect [3]: -360%
Percent Effect [4]: -1.61%
Percent Effect [5]: 6.95%
Percent Effect [6]: 3.58%
Percent Effect [7]: 11.1%
Percent Effect [8]: 12.5%
Percent Effect [9]: 4.76%
Percent Effect [10]: 18.8%
Percent Effect [11]: -2.58%

CCOC(=O)N1CCC(C(=O)c2cc(F)ccc2F)CC1
Percent Effect [1]: -3.27%
Percent Effect [2]: -2.63%
Percent Effect [3]: 4.38%
Percent Effect [4]: -6.37%
Percent Effect [5]: -1.69%
Percent Effect [6]: 4.98%
Percent Effect [7]: -3.34%
Percent Effect [8]: 10.2%
Percent Effect [9]: -1.47%
Percent Effect [10]: -4.88%
Percent Effect [11]: -0.881%

Cc1cn(-c2ccccc2)nc1NS(=O)(=O)c1cccc(C(=O)O)c1
Percent Effect [1]: -4.24%
Percent Effect [2]: 0%
Percent Effect [3]: 9.15%
Percent Effect [4]: -6.49%
Percent Effect [5]: -9.01%
Percent Effect [6]: 5%
Percent Effect [7]: 14.4%
Percent Effect [8]: 10.4%
Percent Effect [9]: -5.38%
Percent Effect [10]: -5%
Percent Effect [11]: -7.14%

CC(C)CC(=O)N1CCCn2cnc(CN3CCCC3=O)c2C1
Percent Effect [1]: -3.7%
Percent Effect [2]: 0%
Percent Effect [3]: -0.875%
Percent Effect [4]: -3.33%
Percent Effect [5]: -3.23%
Percent Effect [6]: 1.74%
Percent Effect [7]: -0.429%
Percent Effect [8]: -1.05%
Percent Effect [9]: 2.15%
Percent Effect [10]: 6.17%
Percent Effect [11]: -0.173%

c1ccc(-c2noc(CNC3CCc4ncnn4C3)n2)nc1 (stereo not given)
Percent Effect [1]: -2.18%
Percent Effect [2]: -5.41%
Percent Effect [3]: -0.412%
Percent Effect [4]: 1.92%
Percent Effect [5]: -4.74%
Percent Effect [6]: 1.66%
Percent Effect [7]: -5.57%
Percent Effect [8]: 6.37%
Percent Effect [9]: 2.97%
Percent Effect [10]: 1.22%
Percent Effect [11]: -1.02%

CC(C)NC(=O)CS(=O)(=O)Cc1cc(Cl)c2c(c1)OCCO2
Percent Effect [1]: -2.36%
Percent Effect [2]: 20.2%
Percent Effect [3]: -6.59%
Percent Effect [4]: -0.915%
Percent Effect [5]: -0.283%
Percent Effect [6]: -1.52%
Percent Effect [7]: 0.737%
Percent Effect [8]: 13.3%
Percent Effect [9]: 7.39%
Percent Effect [10]: 24.1%
Percent Effect [11]: -5.39%

Cc1cccc(CN2CCc3ncnc(N4CCOCC4)c3CC2)n1
Percent Effect [1]: -4.12%
Percent Effect [2]: -5.48%
Percent Effect [3]: 1.75%
Percent Effect [4]: -1.38%
Percent Effect [5]: -1.39%
Percent Effect [6]: 3.59%
Percent Effect [7]: 4.2%
Percent Effect [8]: 20.4%
Percent Effect [9]: -1.04%
Percent Effect [10]: 1.24%
Percent Effect [11]: -0.552%
